Results published in PubChem BioAssay (NCI).
The panel holds about 83,000 compounds, 20% with a hit somewhere; the sample as a whole holds those more often.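 Step 1: grow cells in 96-well plates. Step 2: add test compound at a single concentration. Step 3: incubate 48 h. Step 4: record percent growth.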 Unmarked numbers belong to inactive results. Calls of active or inactive are those of the source. Rule for the calls: active = growth percent below 10; inactive = the rest.

Columns and labels:
Test in all cases: NCI-60 one-dose screen, 48 h (100 = growth as untreated, 0 = no growth, -100 = all killed)
Conditions in all cases: 10 µM unless noted
SR leukemia = system: SR leukemia
RPMI-8226 leukemia = system: RPMI-8226 leukemia
OVCAR-8 ovarian = system: OVCAR-8 ovarian
OVCAR-5 ovarian = system: OVCAR-5 ovarian
OVCAR-4 ovarian = system: OVCAR-4 ovarian
SK-OV-3 ovarian = system: SK-OV-3 ovarian
IGROV1 ovarian = system: IGROV1 ovarian
OVCAR-3 ovarian = system: OVCAR-3 ovarian
HS 578T breast = system: HS 578T breast
NCI/ADR-RES ovarian = system: NCI/ADR-RES ovarian

Compound	growth (SR leukemia)	growth (RPMI-8226 leukemia)	growth (OVCAR-8 ovarian)	growth (OVCAR-5 ovarian)	growth (OVCAR-4 ovarian)	growth (SK-OV-3 ovarian)	growth (IGROV1 ovarian)	growth (OVCAR-3 ovarian)	growth (HS 578T breast)	growth (NCI/ADR-RES ovarian)
CNC(=O)c1cc(Oc2ccc(NC(=O)Nc3ccc(Cl)c(OC(F)(F)F)c3)c(F)c2)ccn1	30%	13.6%	30.3%	56.7%	5.4% (active)	64.9%	46.4%	39.8%	51.9%	31.6%
O=C(CCCCC(=O)N/N=C\c1ccccc1O)N/N=C\c1ccccc1O	19.7%	50.2%	41.7%	59%	70.3%	40.3%	27.2%		71%	41.6%
O=C(O)c1c(=O)cccc2ssc12	-9.58% (active)	4.35% (active)	24.1%	-52.8% (active)	-37.1% (active)	39.1%	76.1%	-34.3% (active)	22.4%	29.2%
COc1ccc(C2CC(c3ccc4ccccc4c3)=NN2/C=C2\SC(=S)N(NC(=O)Cc3ccccc3Nc3c(Cl)cccc3Cl)C2=O)cc1 (stereo unspecified)	20.8%	-10.1% (active)	34.6%	56.8%	70%	41.9%	33.1%	2.15% (active)	13.3%	9.39% (active)
C#CCOc1ccc2ncnc(NCc3cccc(NC(=O)CCl)c3)c2c1	15.7% [8.25 µM]	21% [8.25 µM]	17.2% [8.25 µM]	55.3% [8.25 µM]	31.6% [8.25 µM]	83% [8.25 µM]	-68.1% [8.25 µM] (active)	24.2% [8.25 µM]	50.2% [8.25 µM]	77.7% [8.25 µM]
O=C(Cn1cccc(Nc2ccccc2)c1=O)Nc1ccccc1	104%	100%	102%	90.1%	102%	104%		115%	102%	
Cc1cc(C)nc(SC2=C(Nc3ccc(O)cc3)C(=O)N(Cc3ccccc3)C2=O)n1	73.6% [40 µM]	38.8% [40 µM]	111% [40 µM]	120% [40 µM]	85.6% [40 µM]	94.3% [40 µM]	81.4% [40 µM]	80.9% [40 µM]	-13.2% [40 µM] (active)	69% [40 µM]
CC(=O)c1nc2ccccc2n1CC(=O)c1cccc(Cl)c1	-12.6% (active)	-11.8% (active)	10.1%	47.5%	22.9%	17.5%		-31.3% (active)	19%	13.9%
O=C1/C(=C/C(Cl)=C/c2ccccc2)SC(=S)N1CCc1ccc(O)cc1	13.3%	2.88% (active)	16.7%	-20.3% (active)	30.7%	34.8%	-36.6% (active)	-7.98% (active)	37.5%	9.23% (active)
O=C1/C(=C/c2ccccc2)SC(=S)N1CCc1ccc(O)cc1	93.7%	95.5%	96.3%	103%	76.4%	85%		97.4%	76.9%	99.3%
COCCNc1ccc2c3c(cccc13)C(=O)N(CCN(C)C)C2=O	-40.1% (active)	-0.282% (active)	22.3%	30.5%	31.6%	22.9%	18.1%	17.9%	50.8%	31.4%
COc1ccc2c(c1)c(-c1nonc1-c1cn(C)c3ccccc13)cn2C	30.1%	21.2%	35.6%	52%	45.5%	44.6%	42.5%	3.08% (active)	16.7%	17.1%
FC(F)(F)c1nc2c(NCc3ccc(-c4ccccc4)cc3)cccc2[nH]1	7.78% (active)	45%	77.2%	96.1%	88.9%	89.1%	85.8%	64.9%	71.7%	81%
CC(=O)O[C@H]1[C@@H]2OC(=O)C(CSc3ccccc3)[C@@H]2C[C@H]2O[C@]2(C)CC/C=C(\C)CCC[C@@H]1C (stereo partly specified)	58.2%	51.6%	28.7%	83.6%	34.3%	103%		-9.73% (active)	69.6%	29.6%
COc1cc(C(=O)Oc2ccccc2OC(=O)c2cc(OC)c(OC)c(OC)c2)cc(OC)c1OC	103%	76.2%	92.1%	97.4%	105%	84.9%	101%	97.7%		95.7%
CCN(CC)c1ccc(-c2cc(-c3cc(OC)c(OC)c(OC)c3)nc(N3CCOCC3)c2C#N)cc1	-8.39% (active)	-33.1% (active)	-28.4% (active)	5.94% (active)	38.2%	51.8%	19.5%	32.8%	55.8%	27.6%
COc1ccc(C(=O)c2sc3nc4c(c(-c5cccnc5)c3c2N)CCCC4)cc1OC	37.8%	4.67% (active)	85%	86.4%	74%	104%	117%	89.9%	65.8%	89.3%
CCN(CC)S(=O)(=O)c1ccc(OC)c(NC(=O)c2[nH]c(C)c3c2CCCCC3=O)c1	43.4%	16.7%	41.1%	54.1%	49.5%	20.4%	24.8%	39%	16.4%	40.2%
COc1cc2c(cc1-c1c(C)noc1C)ncc1nc(C3CCOCC3)n([C@H](C)COC(F)F)c12	28.3%	18%	42.6%	68.4%	47.9%	1.35% (active)	58.8%	35.2%	16.8%	38.4%
COc1ccc(-n2nc(C)c3c(Oc4ccc(NC(=O)Nc5c(Cl)cccc5Cl)cc4)ncnc32)cc1	111%	102%	97.4%	112%	99.9%	89%	101%	112%	92%	102%
COc1ccc(C(=O)COc2cccc(/C=C3\CSc4ccccc4C3=O)c2)cc1	-65.1% (active)	-62.4% (active)	6.51% (active)	32.4%	84.4%	108%		64.4%	-11.1% (active)	15.1%
CCCCCCN(CCCCCC)C(=N)c1ccnc2ccccc12	35.4%	50.2%	71.7%	77.4%	67.6%	92.4%	65.9%	69.3%		65.1%
O=C1c2c(O)cc(O)cc2-c2c(-c3ccc(O)cc3)oc3cc(O)cc1c23	0.6% (active)	41.8%	46.6%	111%	61.5%	15.7%	52.2%	44%	32.1%	90.4%
Cc1[nH]c(-c2ccc3cc[nH]c3c2)c2c1C(=O)CCCC2	50.9%	21.9%	46.4%	78.2%	48.5%	25.5%	36.9%	51%	21.9%	40.7%
Cc1cc(N2CCSCC2)nc(NC2CCCC(Nc3ccnc4cc(Cl)ccc34)C2)n1 (stereo unspecified)	-54% (active)	-52.6% (active)	-20.9% (active)	29.7%	16.8%	34.8%	-16.1% (active)	-38.4% (active)	-34.2% (active)	1.15% (active)
